According to PubChem BioAssay (NCI):
Compounds without any hit were thinned out: in the full panel of roughly 83,000, 20% have a hit.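 Treatment: one concentration, 48 hours, 96-well format. Scoring: percent growth, with anything below 10 considered active.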 Values without a mark were called inactive. Activity calls are given as the source filed them.

The compounds below were run on SK-MEL-5 melanoma (assay: NCI-60 one-dose screen, 48 h (100 = growth as untreated, 0 = no growth, -100 = all killed)). Details: 10 µM unless noted.

First: NS(=O)(=O)c1ccc(Nc2nc(Nc3ccccc3)nc(-n3nc(-c4ccccc4)cc3-c3ccccc3)n2)cc1
Second: O=c1[nH]c2ccc(Cl)cc2cc1CSc1ccccc1Nc1nccc(-c2ccc(Cl)cc2)n1
The growth of the first is lower: 39.2% for the first, 95.1% for the second.

Going from COc1cc(OC)c(C2C(Cl)C(=O)N2Nc2ncnc3ccccc23)cc1OC (configuration not stated) to COc1ccc(-c2nc3ccc(-c4nnc(SCC(=O)Nc5ccc(C(=O)/C=C/c6ccccc6)cc5)o4)cc3[nH]2)cc1OC, the growth falls from 99.3% to 95.5%.

Going from Cc1[nH]nc2ncc(C#Cc3cncc(C(=O)Nc4ccc(CN5CCN(C)CC5)c(C(F)(F)F)c4)c3)cc12 to CN1CCN(Cc2ccc(NC(=O)c3cncc(C#Cc4cnc5[nH]ncc5c4)c3)cc2C(F)(F)F)CC1, the growth rises from 40.2% to 43.4%.

Compared with Cn1cc(-c2cc(N)n3nc(-c4cn(C)c5ccc(Br)cc45)cc3n2)c2cc(Br)ccc21, Clc1ccc2c(OCCCN3CCOCC3)c3oc4ccccc4c3nc2c1 is lower in growth: 108% for the first, 42.7% for the second.

Compared with N#Cc1nc(-c2ccccc2)oc1S(=O)(=O)N1CCN(CCc2ccccn2)CC1, COc1cc(/C=C/C(=O)c2ccc(F)cc2)ccc1Oc1nc(NCCO)nc(N2CCOCC2)n1 is lower in growth: 97.6% for the first, 82.1% for the second.

O=C(c1ccc(O)cc1)C1[C@H](c2ccc(Cl)cc2)[C@@H](c2ccccc2)NC12C(=O)Nc1ccc(Cl)cc12 (some centres not stated) showed a growth of 67.3%.

CN(C)CCCOc1c2ccc(Cl)cc2nc2c1oc1ccc(Cl)cc12 was tested, and the growth was -19.3% (active).
